In PubChem BioAssay (Tox21) one finds Potency data, which are given here for 20 compounds.

A short description of assay [1]: A CellTox Green Cytotoxicity Assay to monitor cytotoxicity in HepG2 cells - 32 hour (AID 1224883). Note: nearly all actives have a fitted effect of over 50% in size. Note: potency is the fitted concentration of half-maximal effect. A digest of the protocol: (§1)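 Measurements at 0, 8, 16, 24, 32 and 40 h of treatment captured CellTox Green fluorescence in HepG2 cells that had been co-plated with reagent and preincubated 5 h at 37 C/5% CO2.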
Assay [2] can be described thus: A CellTox Green Cytotoxicity Assay to monitor cytotoxicity in HEK293 cells - 8 hour (AID 1224884). Note: nearly all actives have a fitted effect of over 35% in size. Note: potency is the fitted concentration of half-maximal effect. The method, boiled down:
(§2)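 Tox21 screen in HEK293: membrane-impermeant cyanine dye fluoresces on binding dead-cell DNA; compound pinned 5 h post-seeding, plates held at 37 C, signal read repeatedly through 40 h.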

The nature of assay [3]: qHTS RealTime-Glo MT Cell Viability Assay in HepG2 cells - 16 hour (AID 1224885). Note: nearly all actives have a fitted effect of over 50% in size. A digest of the protocol: (§3)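 Cell number in HepG2 cultures estimated from NanoLuc luminescence generated by metabolic reduction of a prosubstrate by living cells. The homogeneous, nonlytic format allowed repeated reads at 0, 8, 16, 24, 32 and 40 h of compound exposure.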
In general terms: Quantitative high-throughput screening tests each substance at several concentrations.

Assay [4] in a line: qHTS RealTime-Glo MT Cell Viability Assay in HEK293 cells - 24 hour (AID 1224886). Note: nearly all actives have a fitted effect of over 50% in size. Note: potency is the fitted concentration of half-maximal effect. The method, boiled down:
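Homogeneous bioluminescent viability format in HEK293 cells (600 cells/well). Following 5 h at 37 C/5% CO2, 23 nL compound was pintooled; the signal was measured repeatedly during 40 h incubation.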

Assay [5] is described as follows: qHTS RealTime-Glo MT Cell Viability Assay in HEK293 cells - 8 hour (AID 1224887). Note: nearly all actives have a fitted effect of over 50% in size. Note: potency is the fitted concentration of half-maximal effect. A digest of the protocol: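 HEK293 + NanoLuc + prosubstrate, 600 cells/well; 5 h, 37 C/5% CO2; compound 23 nL in DMSO by pintool; 37 C; luminescence read at 0, 8, 16, 24, 32 and 40 h time points.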
Assay [6] can be described thus: A CellTox Green Cytotoxicity Assay to monitor cytotoxicity in HEK293 cells - 16 hour (AID 1224888). Note: nearly all actives have a fitted effect of over 35% in size. Note: potency is the fitted concentration of half-maximal effect. The method, boiled down: as §2
Assay [7] in a line: A CellTox Green Cytotoxicity Assay to monitor cytotoxicity in HepG2 cells - 8 hour (AID 1224890). Note: nearly all actives have a fitted effect of over 45% in size. Note: potency is the fitted concentration of half-maximal effect. A digest of the protocol: as §1
Assay [8] in a line: qHTS assay to identify small molecule antagonists of the androgen receptor (AR) signaling pathway using the MDA cell line in the presence of 0.5 nM R1881 - cell viability counter screen (AID 1259242). Note: nearly all actives have a fitted effect of over 45% in size. Note: potency is the fitted concentration of half-maximal effect. A digest of the protocol: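 Concentration-response screen of compounds for toxicity in MDA-kb2 reporter cells: 16 hr at 37C with 0.5 nM R1881, endpoint live-cell protease fluorescence measured in the reporter wells.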

Assay [9] can be described thus: qHTS RealTime-Glo MT Cell Viability Assay in HepG2 cells - 0 hour (AID 1224889). Note: nearly all actives have a fitted effect of over 50% in size. The method, boiled down: as §3
The nature of assay [10]: qHTS assay to identify small molecule antagonists of the estrogen receptor alpha (ER-alpha) signaling pathway using the BG1 cell line in the presence of 0.1 nM 17-beta-estradiol - cell viability counter screen (AID 1259241). Note: nearly all actives have a fitted effect of over 40% in size. The method, boiled down:
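Live-cell protease activity (CellTiter-Fluor fluorescence, 30 min) was read in the same wells after VM7Luc4E2 cells had been exposed to compounds with 0.1 nM 17beta-estradiol for 22 hr at 37C.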

Several values for one entry are separate records, joined by “and”; a condition that tells them apart may be missing. Equal entries are not always repeated. Results filed as inconclusive are left out. More than one record can exist for a structure, and the calls need not agree. Activity calls are given as the source filed them. Calls come from the whole dose curve; as a rule, active = well fitted curve in the direction sought with a large enough effect in the repeat runs; inconclusive = weak or mixed curves; inactive = no such curve, though single readings can be large; an effect the other way counts as inactive or inconclusive.

On to `Cc1scc2c1N(C(=O)CN1CCN(C)CC1)c1ccccc1NC2=O`, for which the Potency entry in assay [1], in assay [2], in assay [3], in assay [4], in [5] and in assay [6] was “inactive” each time. In addition, the Potency entry in assay [7] and in [8] was “inactive” in each case.

As to `O=C(OCc1ccccc1)c1ccc(O)cc1`, the Potency in assay [1] is 49 µM (active) and inactive. Moreover, the Potency entry in assay [2], in assay [3], in assay [5], in assay [6], in assay [9] and in assay [7] was “inactive” each time. Also, the Potency result in assay [10] and in [8] was “inactive” in each case.

In the case of `COC(c1ccccc1)(c1ccccc1)[C@H](Oc1nc(C)cc(C)n1)C(=O)O`, the Potency entry in assay [1], in assay [2], in assay [3], in assay [4], in [5] and in assay [6] was “inactive” in each case. Further, the Potency result in [9], in assay [7] and in assay [8] was “inactive” each time.

In the case of `c1ccc2cc3c(ccc4ccccc43)cc2c1`, the Potency result in [1], in assay [2], in assay [3], in assay [4], in assay [5] and in [6] was “inactive” throughout. Moreover, the Potency result in assay [7], in assay [10] and in assay [8] was “inactive” each time.

Regarding `CC(C)C(=O)c1c(C(C)C)nn2ccccc12`, the Potency result in [1], in [2], in assay [3], in assay [4], in assay [5] and in [6] was “inactive” throughout. The Potency entry in assay [7], in assay [10] and in assay [8] was “inactive” each time.

Take `Oc1ccc(Cl)cc1Cc1cc(Cl)ccc1O`: the Potency result in [1], in [2], in assay [3], in [6], in [9] and in assay [7] was “inactive” each time. The Potency result in assay [10] is “inactive”. Besides, the Potency in [5] was 25 µM (active) and inactive.

For the compound `CCc1cc(C(C)(C)C)c(O)c(C(C)(C)C)c1`, the Potency result in assay [1], in [2], in [3], in assay [4], in [5] and in assay [9] was “inactive” in each case. Also, the Potency entry in [7], in assay [10] and in [8] was “inactive” in each case.

Regarding `O=C1OC2(c3ccc(O)cc3Oc3cc(O)ccc32)c2ccccc21`, the Potency in assay [1] was 616 nM (active) and 301 nM (active); in assay [2], 692 nM (active) and 848 nM (active); in assay [6], 616 nM (active) and 1.2 µM (active); in [7], 692 nM (active) and 301 nM (active). In addition, the Potency entry in [3], in [5] and in assay [9] was “inactive” in each case.

For `CCn1c2ccccc2c2cc(N)ccc21`, the Potency entry in assay [1], in [2], in assay [3], in [4], in assay [5] and in [6] was “inactive” throughout. Moreover, the Potency result in assay [7], in [10] and in assay [8] was “inactive” in each case.

`CC1COC(=O)O1` (stereo unspecified): the Potency entry is “inactive and 43.6 µM (active)” in assay [1]; “inactive and 43.6 µM (active)” in assay [7]. Further, the Potency entry in assay [2], in assay [3], in assay [5], in [6], in assay [9] and in assay [10] was “inactive” in each case. In addition, in assay [8], the Potency result is “inactive”.

As for `CCCCOCCOC(=O)c1ccccc1C(=O)OCCOCCCC`, the Potency entry in assay [1], in assay [2], in [3], in assay [4], in [5] and in assay [6] was “inactive” in each case. Moreover, the Potency result in assay [9], in [7] and in [8] was “inactive” throughout.

Turning to `CC(C)(C)NCC(O)c1cc(O)cc(O)c1` (stereo unspecified), the Potency result in [1], in assay [2], in assay [3], in assay [5], in [6] and in [9] was “inactive” each time. The Potency entry in assay [7], in [10] and in assay [8] was “inactive” each time.

Consider `CC(=O)Nc1ccc(C(=O)CCl)cc1`, for which the Potency entry in [1] was “inactive and 19.5 µM (active)”; in assay [4], “inactive and 19.5 µM (active)”; in assay [8], “inactive and 54.5 µM (active)”. In addition, the Potency result in [2], in [3], in assay [5], in assay [6], in [9] and in [7] was “inactive” each time.

Turning to `CCCCCCC(O)CCCCCCCCCCC(=O)O` (stereo unspecified), the Potency result in assay [1], in [2], in [3], in assay [5], in assay [6] and in [9] was “inactive” each time. The Potency result in assay [7], in assay [10] and in assay [8] was “inactive” in each case.

Turning to `CC(C(O)c1ccc(O)cc1)N1CCC(Cc2ccccc2)CC1` (stereo unspecified), the Potency entry in [1], in [2], in [3], in assay [4], in [5] and in assay [6] was “inactive” throughout. The Potency result in [7], in assay [10] and in assay [8] was “inactive” throughout.

In the case of `COc1ccc(Cc2cnc(N)nc2N)cc1OC`, the Potency result in assay [1], in [2], in [3], in assay [4], in assay [5] and in [6] was “inactive” each time. For the same compound, the Potency entry in assay [9], in [7] and in [8] was “inactive” in each case.

`C/C=C/c1ccc(OCC)c(O)c1`: the Potency result in assay [1], in assay [2], in [3], in assay [4], in assay [5] and in assay [6] was “inactive” each time. In addition, the Potency entry in [7], in [10] and in assay [8] was “inactive” in each case.

With `OCC(CO)N[C@H]1C[C@](O)(CO)[C@@H](O)[C@H](O)[C@H]1O`, the Potency result in assay [1], in [2], in [3], in assay [4], in assay [5] and in [6] was “inactive” each time. Moreover, the Potency result in [9], in assay [7] and in [8] was “inactive” throughout.

On to `C=CS(=O)(=O)O`, for which the Potency result in assay [1], in [2], in [3], in assay [4], in [5] and in assay [6] was “inactive” throughout. Besides, the Potency result in assay [7], in assay [10] and in assay [8] was “inactive” each time.

As for `c1cnc2cc3c(cc2n1)C1CNCC3C1`, the Potency result in [1], in assay [2], in assay [3], in [4], in [5] and in [6] was “inactive” in each case. Further, the Potency result in assay [9], in [7] and in assay [8] was “inactive” throughout.
